Records with an inconclusive call do not appear. Entries that show only a call come without a potency. Active and inactive are the calls of the source. Calls come from the whole dose curve; as a rule, active = well fitted inhibition curve with a large enough effect; inconclusive = small, poorly fitted or top-dose-only effect; inactive = flat fitted curve, though single readings scatter. *1 amine or outer side, *2 acyl side, *3 side chain or, on linkers, in order; H or OH if unused. Where a SMILES comes first, the peptide text is derived from it. Bridges are numbered along the chain shown (N, C = ends). [ ]: non-standard residue; d: D form. The star is where a group is joined. ξ: configuration not given here. X5 = NC1=N[C@@H]([C@H](N[*:1])C(=O)[*:2])C[C@H](O)N1; ΔAla(Z-3-ureido) = NC(=O)N/C=C(\N)C(=O)O; d(aThr) = C[C@@H](O)[C@@H](N)C(=O)O; ξThr(3R) = C[C@@H](O)C(N)C(=O)O; β3hOrn = NCCC[C@H](N)CC(=O)*; X3 = CC[C@@H](C)CCCCC(=O)*; dDab = NCC[C@@H](N)C(=O)O; Dap = NC[C@H](N)C(=O)O
Potency is the fitted concentration of half-maximal effect.

The assay can be described thus: P-glycoprotein substrates identified in KB-8-5-11 adenocarcinoma cell line, qHTS therapeutic library screen (AID 1346987). Note: nearly all actives have a fitted effect of over 65% in size. To be noted: KB-8-5-11 (P-gp overexpressing) viability, CellTiter-Glo, 72 h; series mostly up to 44.5 µM. The gist of the method: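 In this qHTS, P-gp-rich KB-8-5-11 cells received library compounds across a concentration range. Viability was quantified by luminescence after 72 h at 37 degree C.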
For `OCCOCCOCCO`, the Potency result is “inactive”.

On to `O=C1N=C2SCCN2C(=O)C1Cc1ccc(Cl)cc1` (stereo not given), for which the Potency entry is “inactive”.

Take `CC(=O)N[C@@H]([C@@H](O)[C@H](O)[C@H](O)CO)[C@@H](O)CC(=O)C(=O)O`: the Potency result was “inactive”.

Take `CO[C@H]1C=CO[C@@]2(C)Oc3c(C)c(O)c4c(O)c(cc(O)c4c3C2=O)NC(=O)/C(C)=C\C=C/[C@H](C)[C@H](O)[C@@H](C)[C@@H](O)[C@@H](C)[C@H](OC(C)=O)[C@@H]1C`: the Potency entry is “inactive”.

`CCCCCc1ccc(C)cc1O`: the Potency result was “inactive”.

As for `CC[C@@H](C)CCCCC(=O)N[C@H](CCN)C(=O)N[C@@H](C(=O)N[C@H](CCN)C(=O)N[C@@H]1CCNC(=O)C([C@@H](C)O)NC(=O)[C@@H](CCN)NC(=O)[C@@H](CCN)NC(=O)[C@@H](CC(C)C)NC(=O)[C@@H](Cc2ccccc2)NC(=O)[C@@H](CCN)NC1=O)[C@@H](C)O` (stereo partly drawn) (X3-[dDab][d(aThr)][dDab][dDab][dDab][dF][dL][dDab][dDab][ξThr(3R)]; lactam 4-C), the Potency result is “inactive”.

In the case of `CC(=O)Nc1ccc(OC(C)=O)cc1`, the Potency result was “inactive”.

For `CC(C)(C)NCC(O)CSc1nc(-c2ccc(C(N)=O)s2)cs1` (stereo not given), the Potency result was “inactive”.

Take `NCCC[C@H](N)CC(=O)N[C@H]1CNC(=O)[C@H]([C@H]2C[C@H](O)NC(N)=N2)NC(=O)/C(=C/NC(N)=O)NC(=O)[C@H](CO)NC(=O)[C@H](CO)NC1=O` (β3hOrn-[Dap]SS[ΔAla(Z-3-ureido)][X5]; lactam 1-C): the Potency entry is “inactive”.

In the case of `[O]=[Bi][O][Bi]=[O]`, the Potency result is “inactive”.

Turning to `CCOC(C)OCC`, the Potency result is “inactive”.

Consider `C[C@H](NCCc1ccc(O)cc1)[C@H](O)c1ccc(O)cc1`, for which the Potency entry was “inactive”.

Take `O=C1c2ccccc2C(=O)C1c1ccc(Cl)cc1`: the Potency entry was “inactive”.

Turning to `CC(C)CN(C[C@@H](O)[C@H](Cc1ccccc1)NC(=O)O[C@@H]1CCOC1)S(=O)(=O)c1ccc(N)cc1`, the Potency entry was “inactive”.

As for `NCCO/C=C/[C@H](N)C(=O)O`, the Potency entry was “inactive”.

Consider `C[C@@H]1C[C@H]2[C@@H]3CCC4=CC(=O)C=C[C@]4(C)[C@@]3(F)[C@@H](O)C[C@]2(C)[C@@]1(O)C(=O)COC(=O)c1cccc(S(=O)(=O)O)c1`, for which the Potency entry was “inactive”.

For the compound `O=C1CCC(c2ccccc2)(C2CCN(Cc3ccccc3)CC2)C(=O)N1` (stereo not given), the Potency entry is “inactive”.

For `Cc1ccc(S(=O)(=O)NC(=O)N[C@@H](C)Cc2ccccc2)cc1`, the Potency entry is “inactive”.

On to `CC(C)CCCCCCc1ccc(O)cc1`, for which the Potency entry is “inactive”.

For the compound `COC(=O)CC[C@H](N)C(=O)O`, the Potency result was “inactive”.

On to `OCc1ccccc1`, for which the Potency entry is “inactive”.

On to `CCCCCCOC(=O)c1cccnc1`, for which the Potency result is “inactive”.

On to `O=C(O)COc1ccc(CCNS(=O)(=O)c2ccccc2)s1`, for which the Potency result was “inactive”.

`O=[N+]([O-])O[C@@H]1CO[C@H]2[C@@H]1OC[C@@H]2O`: the Potency result was “inactive”.

On to `O=C(OC[C@H]1O[C@](O)(COC(=O)c2cccnc2)[C@@H](OC(=O)c2cccnc2)[C@@H]1OC(=O)c1cccnc1)c1cccnc1`, for which the Potency result is “inactive”.

Regarding `CN(C)C(=O)CCSC(SCCC(=O)O)c1cccc(/C=C/c2ccc3ccc(Cl)cc3n2)c1` (stereo not given), the Potency entry was “inactive”.

Consider `CCc1ncnc2cc(OC)c(OC)cc12`, for which the Potency entry was “inactive”.

For `CCOC(=O)Cc1ccc(-c2ccccc2)cc1`, the Potency entry was “inactive”.

`Cc1ncc(C[n+]2csc(CCO)c2C)c(N)n1`: the Potency result was “inactive”.

As for `CCOC(=O)[C@@H](N)CS`, the Potency entry is “inactive”.

For `CCc1ccc(S(=O)(=O)O)cc1`, the Potency entry is “inactive”.

In the case of `CCCCC(=O)O[C@H]1CC[C@H]2[C@@H]3CCc4cc(O)ccc4[C@H]3CC[C@]12C`, the Potency was 14.6 µM (active).

Regarding `CN=C1C=CC(=C(c2ccc(N(C)C)cc2)c2ccc(N(C)C)cc2)C=C1`, the Potency was 20.6 µM (active).

With `CSCCC(N)C(=O)O` (stereo not given), the Potency entry is “inactive”.

Take `CC(=O)Nc1ccc(OC(=O)c2ccccc2O)cc1`: the Potency entry was “inactive”.

As to `CC1(C)S[C@@H]2[C@H](N3C(=O)C(c4ccccc4)NC3(C)C)C(=O)N2[C@H]1C(=O)O` (stereo not given in full), the Potency entry was “inactive”.

As for `O=C1c2ccccc2C(=O)C1c1ccc(F)cc1`, the Potency result is “inactive”.

With `CC(C)C[C@@H](NC(=O)[C@@H](O)[C@H](N)Cc1ccccc1)C(=O)O`, the Potency result was “inactive”.

As for `O=C1C2CC3CC1CC(O)(C3)C2`, the Potency result was “inactive”.

`FC(F)(F)COCC(F)(F)F`: the Potency entry is “inactive”.
